Shown are actives, neighbours in structure and some others; about 4.6% of the full set was active somewhere.
D1 agonist = activates the human D1 dopamine receptor | P21728 | HEK293 T-REx D1 cells, calcium flux, agonist mode | activation, % at 2 µM | 360,000 tested, 1% active | AID 504660; note: 0% is about no effect
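Agonism was scored from calcium flux recorded over 180 s (1 read/s) after pintool compound addition, following a 10-cycle baseline. Cells were inducible force-coupled HEK293 TREx D1, plated overnight at 30 C and loaded with no-wash calcium dye.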
D1 antagonist = human D1 dopamine receptor antagonism. P21728. HEK293 TREx D1 cells, calcium flux, dopamine EC80; stronger effect = lower value. activity change, negative = inhibition, % at 10 µM. 360,000 tested, 3.2% active. AID 504652; in the data active = activity change below about -30%; note: % is set by controls: 0 for no effect and ±100 for the full control effect
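Using tetracycline-induced force-coupled D1 Hek293 cells and a calcium dye, signals were followed for 180 s after compound, then for 180 s after EC80 dopamine, to detect inhibitors.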
D1 PAM = potentiators of human D1 dopamine receptor; P21728; HEK293 TREx D1 cells, calcium flux, dopamine EC20 potentiation; potentiation, % at 10 µM; 360,000 tested, 0.036% active; in the data active = potentiation above about 30%; note: 0% is about no effect
TRHR ag = agonists of human TRH receptor | TRHR cells, calcium flux fluo-8, FDSS agonist mode | AID 493084 | 360,000 tested, 0.18% active | P34981 | activation, % at 2 µM; note: 0% is about no effect
Target sequence (P34981 whole entry, looked up): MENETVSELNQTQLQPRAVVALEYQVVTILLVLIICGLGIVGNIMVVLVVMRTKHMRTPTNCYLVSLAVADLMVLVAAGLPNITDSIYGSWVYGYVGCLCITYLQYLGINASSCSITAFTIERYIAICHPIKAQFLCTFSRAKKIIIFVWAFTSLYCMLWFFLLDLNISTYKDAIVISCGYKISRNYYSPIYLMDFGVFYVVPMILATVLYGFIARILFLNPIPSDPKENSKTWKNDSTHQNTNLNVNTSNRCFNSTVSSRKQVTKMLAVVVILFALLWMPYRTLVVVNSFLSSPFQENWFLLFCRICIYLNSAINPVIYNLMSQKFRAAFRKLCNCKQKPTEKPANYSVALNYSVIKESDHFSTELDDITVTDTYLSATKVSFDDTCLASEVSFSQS
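Agonist-mode FDSS calcium read (Ex 480/Em 530, 1 s cycles) in 1536-well TRHR cells with fluo-8 dye, after 10-cycle baseline and 23 nL compound addition; TRH at EC20 (10 nM final) added afterwards for the enhancer phase.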
TRHR enhancer = TRH receptor (human) allosteric enhancement; AID 493056; enhancement, % at 2 µM; 360,000 tested, 0.66% active; P34981; TRHR cells, fluo-8 calcium fluorescence, EC20 TRH enhancement; in the data active = enhancement above about 30%; note: 0% is about no effect
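TRHR-expressing cells loaded with fluo-8 calcium dye were read kinetically (ex 480/em 530) during compound addition, then stimulated with an EC20 of TRH (10 nM final). Enhancement of the Gq-mediated intracellular calcium response was scored.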
Numbers without * were called inactive; . = no result given; ! = a repeat was not active. Cut-off read from the data, not from the text of the source, unless noted: active = activation above about 30%; inactive = the rest.

SMILES	D1 agonist	D1 antagonist	D1 PAM	TRHR ag	TRHR enhancer
Oc1cccc(Nc2nc(O)c(/C=C3\C=Nc4ccccc43)s2)c1	34.3*	-17.1	-6.5	10.9	-6.9
Cc1ccc(CSc2nc3cccnc3n2Cc2ccc(C(=O)NCCc3cccs3)cc2)cc1	13.0	7.4	-3.8	3.3	-3.8
O=C(NCc1ccccc1)C1CCCN(S(=O)(=O)c2ccc(F)cc2)C1 (configuration not stated)	3.2	3.3	-2.6	-0.2	36.0*
O=S1(=O)CC/C(=N/Nc2ccc(C(F)(F)F)cn2)c2cc(F)ccc21	-0.4	-51.6*	10.9	0.8	16.7
COc1cc(OC)c(C2C=C(c3ccc(C)cc3)Nc3c(C(=O)Nc4ccccc4)cnn32)cc1OC (configuration not stated)	2.7	-45.2*	-5.8	-0.3	-4.5
Cc1c(C(=O)Nc2cc(F)cc(F)c2)cnn1-c1ccccc1	5.7	-32.4*	-8.0	1.5	37.2*
Cc1cccc(Oc2ccc(NC(=O)CCC(=O)OCC(=O)c3ccc(Br)cc3)cc2)c1C	5.0	-12.7	-2.5	-0.4	0.1
COc1ccc(-c2ccc(-c3noc(-c4ccccc4)n3)c(OC)n2)cc1	2.6	-45.6*	-9.1	1.1	1.1
NC(=O)CSc1ncc2c(n1)-c1ccccc1N(Cc1ccccc1)S2(=O)=O	2.6	-15.8	-2.5	-0.4	-5.4
N#CNC(=Nc1ccccc1)SCc1ccc(C(=O)O)cc1	2.4	-1.4	-2.8	1.7	5.3
COc1ccc(-n2cccc2/C=C2\C(=N)N3N=C(c4ccco4)SC3=NC2=O)cc1	2.2	8.2	-2.6	0.5	4.8
Cc1ccccc1C(=O)NC1CCN(Cc2nnnn2CCc2ccccc2)CC1	0.4	-7.5	-1.2	0.5	-2.2
CCCSCCCNC(=O)CN1C(=O)COc2ccc(S(=O)(=O)N3CCCC3)cc21	2.2	-37.8*!	3.1	-0.2	5.7
N#C/C(=N\Nc1cccc(Cl)c1)C(=O)c1ccccc1	16.5	-15.7	-4.2	2.7	5.4
Cc1ccc(-c2nnc(SCC(=O)N3CCCC3)o2)cc1	2.3	0.2	-2.4	-0.3	-9.1
O=C(CSCc1c(Cl)cccc1Cl)NCc1ccco1	-0.4	-31.0*	-6.0	-0.4	-3.9
C/C(=N/NC(=O)c1ccc2c(c1)OCO2)c1cccc([N+](=O)[O-])c1	-0.3	0.6	-1.3	-0.5	-2.8
COc1cccc(Cn2c(=O)n(-c3cccc(Cl)c3C)c(=O)c3c4c(sc32)CN(C(C)=O)CC4)c1	-0.2	6.8	-2.1	-0.1	9.5
Cc1ccc(C(=O)Nc2ccc3c(c2)N(C)C(=O)c2ccccc2S3)cc1	4.9	-11.4	-4.5	0.0	-2.3
Cc1ccc(-c2cn3nc(N4CCCC(C(=O)Nc5ccc(F)cc5)C4)sc3n2)cc1 (configuration not stated)	-1.7	-4.4	0.1	0.5	4.8
CCOC(=O)C1CCN(C(=O)CCNS(=O)(=O)c2ccc(C)cc2)CC1	0.5	-20.7	-4.2	-2.9	4.7
CC(=O)N(/N=C1\Sc2ccccc2C1=O)c1ccccc1	5.2	-43.9*	-6.7	0.0	-5.5
CN1CCN(c2ccc(Cl)cc2NC(=O)c2cccc(S(=O)(=O)N(C)C)c2)CC1	41.1*	-3.9	0.1	2.5	-1.1
NC(=Nc1ccccc1)Nc1ccccc1	89.9*	-26.5	-1.2	95.6*	6.6
CC(NCC(O)COC1CCC(C(C)(C)C)CC1)c1ccccc1 (configuration not stated)	111.8*	0.0	25.0	0.9	14.1
SMILES	D1 agonist	D1 antagonist	D1 PAM	TRHR ag	TRHR enhancer
COC(=O)c1ccc(/C=C(\C#N)c2nc3ccccc3s2)cc1	55.8*	26.1	1.9	15.3	3.0
Cc1cccc(C(=O)N2CCc3cc(-c4nc(NC(=O)CN5CCCC5)sc4C)ccc32)c1	4.7	-2.2	-5.7	0.1	3.0
CCCCOc1ccc(C(=O)NNC(=O)C2C3C=CC(C3)C2C(=O)O)cc1 (configuration not stated)	2.2	-82.0*	-6.5	-0.5	-2.9
Cc1ccc2nc(-c3c[nH]c4ccccc34)c(Nc3ccccc3)n2c1	-0.1	-19.0	-1.9	0.6	-5.4
COc1ccc(-c2cc3nc(C)c(CCC(=O)N4CCN(c5ccc(F)cc5)CC4)c(C)n3n2)c(OC)c1	2.0	6.2	3.2	-0.2	6.1
Cc1ccc2occ(CC(=O)Nc3c(C(=O)Nc4ccc(Cl)cc4)oc4ccccc34)c2c1	2.9	-8.8	-0.9	1.7	-9.0
Cc1ccc(Cn2c(CCCNC(=O)c3ccco3)nc3ccccc32)cc1	4.8	7.3	-2.5	-0.1	-10.4
Cc1ccc(C(=O)N2CCN(c3cccc(Cl)c3)CC2)cc1C	2.0	-31.8*	-1.0	-0.4	4.0
CCN1CCN(c2ccc(S(=O)(=O)N3CCCCC3)cc2NC(=O)Cc2ccc(Cl)c(Cl)c2)CC1	100.6*	-55.5*	-1.1	4.6	-2.8
CN=c1scc(-c2cccs2)n1/N=C/c1ccccc1O	-0.6	-14.5	1.2	-0.3	5.1
CC(CNC(=O)C1CCN(Cc2cc3ccccc3n2Cc2ccccc2)CC1)c1ccccc1 (configuration not stated)	2.9	-7.9	-2.9	0.5	0.6
CCCc1c(O)c2ccccc2[nH]c1=O	3.9	6.9	-1.6	0.1	0.3
COc1ccc(C2CC(=O)Nc3c2c(=O)n(C)c2nc4ccccc4n32)cc1 (configuration not stated)	0.0	9.6	1.2	1.1	-4.9
O=C(c1ccccc1)c1ccc(O)cc1O	60.2*	-7.6	-1.5	19.9	-3.5
CC1CCCN(CCOCCOc2ccc(Br)cc2Cl)C1 (configuration not stated)	26.2	-32.1*	-9.6	-0.2	-0.1
COc1cc(/C=C2\CC/C(=C\c3ccc(OCCO)c(OC)c3)C2=O)ccc1OCCO	99.3*	0.5	-1.5	113.6*	27.9
COc1cc2nc(CN(C)Cc3ccc(Cl)cc3)[nH]c(=O)c2cc1OC	4.3	18.7	2.9	0.9	-2.2
O=C(Nc1cc(C(F)(F)F)ccc1Cl)c1cc(S(=O)(=O)NCc2ccccc2)ccc1F	-1.7	-71.4*	-3.4	0.2	-2.2
Cc1cccc(NC(=S)NCCC(C)C)c1	226.8*	-0.2	-4.7	-0.8	9.8
CCOc1ccccc1OCC(=O)Nc1cc(S(=O)(=O)N2CCCCC2)ccc1N1CCN(CC)CC1	3.0	-36.3*	-7.7	0.0	13.5
C=CCN1C(=O)/C(=C\C=C2\N(C)c3ccccc3C2(C)C)SC1=S	85.2*	-0.7	-8.2	25.1	1.5
COCC(=O)N1c2nc(C(C)C)nn2C2(CCCCC2)[C@@H]2CCCC[C@@H]21	-1.1	3.6	0.2	-1.3	-4.4
